Assays:
Assay in all cases: DAPPL (digital affinity profiling via proximity ligation, sequencing); 10 mM Tris-HCl pH 7.5, 50 mM NaCl, 1 mM DTT, 4% glycerol, room temperature, 30 min; GST-TFs on glutathione beads, 16-mer random dsDNA library, 0.1% formaldehyde crosslink after washing; high values mean tight binding
Settings in all cases: protein: recombinant; tags: N-terminal GST; dsDNA, one strand shown
ERF = biological target: T1, ERF (Homo sapiens, UniProt P50548 1-548)
T1 sequence: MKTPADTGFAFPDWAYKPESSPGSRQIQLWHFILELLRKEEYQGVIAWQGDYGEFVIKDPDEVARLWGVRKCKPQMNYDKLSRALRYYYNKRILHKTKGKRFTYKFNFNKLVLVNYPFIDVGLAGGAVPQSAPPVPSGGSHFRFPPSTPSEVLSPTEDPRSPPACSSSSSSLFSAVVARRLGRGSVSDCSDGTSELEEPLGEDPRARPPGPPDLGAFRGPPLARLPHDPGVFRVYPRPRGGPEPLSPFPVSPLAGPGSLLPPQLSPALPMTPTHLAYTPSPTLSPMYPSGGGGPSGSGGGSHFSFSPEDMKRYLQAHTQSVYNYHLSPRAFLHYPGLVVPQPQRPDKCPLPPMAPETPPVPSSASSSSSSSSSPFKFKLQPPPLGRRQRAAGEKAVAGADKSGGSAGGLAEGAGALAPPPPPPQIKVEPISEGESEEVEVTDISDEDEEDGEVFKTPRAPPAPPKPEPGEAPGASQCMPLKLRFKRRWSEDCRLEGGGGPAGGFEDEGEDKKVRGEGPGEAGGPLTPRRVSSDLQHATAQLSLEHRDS
Outline: (§1)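 Human transcription factors carrying a GST fusion were produced in yeast, bound to glutathione beads, tagged with DNA barcodes and pooled together with a tag-only sample. Each pool was held with 200 nmole of a random double-stranded 16-mer DNA library in Tris/NaCl/DTT/glycerol buffer for 30 min at room temperature, then washed, crosslinked in 0.1% formaldehyde, proximity-ligated with BsaI/T4 ligase (1 h, 37 °C), PCR-amplified and sequenced on an Illumina NextSeq500. Binding signal is the read frequency of each hexamer for a given factor divided by its frequency in the tag-only sample.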

ETV3L = biological target: T2, ETV3L (Homo sapiens, UniProt Q6ZN32 1-361)
T2 sequence: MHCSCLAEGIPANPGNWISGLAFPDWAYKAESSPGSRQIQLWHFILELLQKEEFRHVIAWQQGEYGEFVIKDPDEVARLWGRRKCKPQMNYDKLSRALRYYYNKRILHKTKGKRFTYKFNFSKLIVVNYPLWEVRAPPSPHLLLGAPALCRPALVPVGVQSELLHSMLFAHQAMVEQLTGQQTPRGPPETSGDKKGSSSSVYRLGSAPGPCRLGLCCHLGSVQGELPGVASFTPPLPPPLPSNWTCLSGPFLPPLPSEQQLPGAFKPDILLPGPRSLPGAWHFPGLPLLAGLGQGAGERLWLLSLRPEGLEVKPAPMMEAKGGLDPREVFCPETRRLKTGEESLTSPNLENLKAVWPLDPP
Outline: as §1

ETS2 = biological target: T3, ETS2 (Homo sapiens, UniProt P15036 1-469)
T3 sequence: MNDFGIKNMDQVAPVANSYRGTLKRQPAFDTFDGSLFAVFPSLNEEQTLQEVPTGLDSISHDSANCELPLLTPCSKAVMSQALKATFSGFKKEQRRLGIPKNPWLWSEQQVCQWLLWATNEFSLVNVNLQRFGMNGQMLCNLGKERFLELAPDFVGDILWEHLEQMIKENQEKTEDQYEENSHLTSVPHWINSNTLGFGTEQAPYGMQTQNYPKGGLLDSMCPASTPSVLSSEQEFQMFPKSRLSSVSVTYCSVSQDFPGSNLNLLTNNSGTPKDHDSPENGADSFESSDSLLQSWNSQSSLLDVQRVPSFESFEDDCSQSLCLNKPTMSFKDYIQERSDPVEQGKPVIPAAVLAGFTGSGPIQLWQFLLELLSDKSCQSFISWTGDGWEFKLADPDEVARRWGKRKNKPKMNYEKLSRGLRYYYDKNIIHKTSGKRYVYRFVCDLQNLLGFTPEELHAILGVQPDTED
Outline: as §1

SPDEF = biological target: T4, SPDEF (Homo sapiens, UniProt O95238 1-335)
T4 sequence: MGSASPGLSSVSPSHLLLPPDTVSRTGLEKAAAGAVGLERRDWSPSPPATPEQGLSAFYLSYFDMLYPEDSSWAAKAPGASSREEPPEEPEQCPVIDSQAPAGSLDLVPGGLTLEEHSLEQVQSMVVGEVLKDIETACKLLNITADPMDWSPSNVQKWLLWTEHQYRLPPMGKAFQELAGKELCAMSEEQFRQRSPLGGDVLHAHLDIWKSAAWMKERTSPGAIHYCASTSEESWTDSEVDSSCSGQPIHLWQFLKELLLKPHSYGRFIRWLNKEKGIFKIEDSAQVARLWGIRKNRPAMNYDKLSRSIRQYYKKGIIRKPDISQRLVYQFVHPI
Outline: as §1

ETV7 = biological target: T5, ETV7 (Homo sapiens, UniProt Q9Y603 1-341)
T5 sequence: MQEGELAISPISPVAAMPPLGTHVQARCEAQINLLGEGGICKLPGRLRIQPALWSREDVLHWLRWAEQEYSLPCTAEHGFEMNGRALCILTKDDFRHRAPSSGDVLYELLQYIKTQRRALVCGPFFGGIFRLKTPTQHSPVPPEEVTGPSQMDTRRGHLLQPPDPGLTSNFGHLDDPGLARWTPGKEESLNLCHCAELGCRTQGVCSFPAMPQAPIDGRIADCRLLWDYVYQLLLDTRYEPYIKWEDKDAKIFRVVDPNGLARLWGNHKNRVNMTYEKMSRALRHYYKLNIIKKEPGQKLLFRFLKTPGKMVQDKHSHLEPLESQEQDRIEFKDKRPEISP
Outline: as §1

ELF5 = biological target: T6, ELF5 (Homo sapiens, UniProt Q9UKW6-2 1-255)
T6 sequence: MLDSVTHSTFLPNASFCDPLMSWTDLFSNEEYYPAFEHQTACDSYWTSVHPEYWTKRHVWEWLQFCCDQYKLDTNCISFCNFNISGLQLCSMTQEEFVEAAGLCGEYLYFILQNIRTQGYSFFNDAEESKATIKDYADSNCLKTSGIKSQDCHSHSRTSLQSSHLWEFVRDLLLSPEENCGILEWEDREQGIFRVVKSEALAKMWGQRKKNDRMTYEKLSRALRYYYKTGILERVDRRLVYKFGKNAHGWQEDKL
Outline: as §1

ETV3 = biological target: T7, ETV3 (Homo sapiens, UniProt P41162-2 1-143)
T7 sequence: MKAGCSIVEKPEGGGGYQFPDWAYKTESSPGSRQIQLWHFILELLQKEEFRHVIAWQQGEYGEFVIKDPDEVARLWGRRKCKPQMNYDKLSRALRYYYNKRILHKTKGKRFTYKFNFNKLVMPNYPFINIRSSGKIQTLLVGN
Outline: as §1

ETV6 = ETV6 (Homo sapiens, UniProt P41212 1-452)
Outline: as §1

Chain of ETV6 (P41212 whole entry): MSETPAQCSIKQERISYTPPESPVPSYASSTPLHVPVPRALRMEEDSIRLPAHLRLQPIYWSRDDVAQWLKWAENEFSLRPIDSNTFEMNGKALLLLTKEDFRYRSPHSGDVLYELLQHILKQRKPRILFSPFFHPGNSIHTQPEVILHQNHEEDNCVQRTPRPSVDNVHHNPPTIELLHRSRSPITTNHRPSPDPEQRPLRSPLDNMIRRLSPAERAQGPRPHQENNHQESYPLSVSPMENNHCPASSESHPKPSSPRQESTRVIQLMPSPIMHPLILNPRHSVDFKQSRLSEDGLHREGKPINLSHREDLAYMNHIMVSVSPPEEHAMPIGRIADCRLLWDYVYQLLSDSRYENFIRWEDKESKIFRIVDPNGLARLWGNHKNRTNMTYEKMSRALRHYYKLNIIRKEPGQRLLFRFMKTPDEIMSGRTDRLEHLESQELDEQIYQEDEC

| Sequence | binding signal (ERF) | binding signal (ETV3L) | binding signal (ETS2) | binding signal (SPDEF) | binding signal (ETV7) | binding signal (ELF5) | binding signal (ETV3) | binding signal (ETV6) |
| --- | --- | --- | --- | --- | --- | --- | --- | --- |
| CCCTCT | 1.41 fold enrichment (6-mer frequency, TF over GST control) | 1.3 fold enrichment (6-mer frequency, TF over GST control) | 1.36 fold enrichment (6-mer frequency, TF over GST control) | 1.17 fold enrichment (6-mer frequency, TF over GST control) | 1.27 fold enrichment (6-mer frequency, TF over GST control) | 1.29 fold enrichment (6-mer frequency, TF over GST control) | 1.4 fold enrichment (6-mer frequency, TF over GST control) | 1.31 fold enrichment (6-mer frequency, TF over GST control) |
| AAGTCA | 1.2 fold enrichment (6-mer frequency, TF over GST control) | 1.19 fold enrichment (6-mer frequency, TF over GST control) | 1.21 fold enrichment (6-mer frequency, TF over GST control) | 1.18 fold enrichment (6-mer frequency, TF over GST control) | 1.24 fold enrichment (6-mer frequency, TF over GST control) | 1.21 fold enrichment (6-mer frequency, TF over GST control) | 1.15 fold enrichment (6-mer frequency, TF over GST control) | 1.26 fold enrichment (6-mer frequency, TF over GST control) |
| CGGTTT | 1.23 fold enrichment (6-mer frequency, TF over GST control) | 1.14 fold enrichment (6-mer frequency, TF over GST control) | 1.2 fold enrichment (6-mer frequency, TF over GST control) | 1.36 fold enrichment (6-mer frequency, TF over GST control) | 1.2 fold enrichment (6-mer frequency, TF over GST control) | 1.31 fold enrichment (6-mer frequency, TF over GST control) | 1.22 fold enrichment (6-mer frequency, TF over GST control) | 1.23 fold enrichment (6-mer frequency, TF over GST control) |
| CCTCGG | 1.23 fold enrichment (6-mer frequency, TF over GST control) | 1.23 fold enrichment (6-mer frequency, TF over GST control) | 1.23 fold enrichment (6-mer frequency, TF over GST control) | 1.04 fold enrichment (6-mer frequency, TF over GST control) | 1.11 fold enrichment (6-mer frequency, TF over GST control) | 1.2 fold enrichment (6-mer frequency, TF over GST control) | 1.05 fold enrichment (6-mer frequency, TF over GST control) | 1.24 fold enrichment (6-mer frequency, TF over GST control) |
| TGTCTA | 1.21 fold enrichment (6-mer frequency, TF over GST control) | 1.08 fold enrichment (6-mer frequency, TF over GST control) | 1.18 fold enrichment (6-mer frequency, TF over GST control) | 1.2 fold enrichment (6-mer frequency, TF over GST control) | 1.28 fold enrichment (6-mer frequency, TF over GST control) | 1.24 fold enrichment (6-mer frequency, TF over GST control) | 1.23 fold enrichment (6-mer frequency, TF over GST control) | 1.07 fold enrichment (6-mer frequency, TF over GST control) |
| GGCCTA | 1.19 fold enrichment (6-mer frequency, TF over GST control) | 1.15 fold enrichment (6-mer frequency, TF over GST control) | 1.19 fold enrichment (6-mer frequency, TF over GST control) | 1.29 fold enrichment (6-mer frequency, TF over GST control) | 1.26 fold enrichment (6-mer frequency, TF over GST control) | 1.13 fold enrichment (6-mer frequency, TF over GST control) | 1.3 fold enrichment (6-mer frequency, TF over GST control) | 1.17 fold enrichment (6-mer frequency, TF over GST control) |
| CCATAC | 1.27 fold enrichment (6-mer frequency, TF over GST control) | 1.22 fold enrichment (6-mer frequency, TF over GST control) | 1.18 fold enrichment (6-mer frequency, TF over GST control) | 1.2 fold enrichment (6-mer frequency, TF over GST control) | 1.14 fold enrichment (6-mer frequency, TF over GST control) | 1.09 fold enrichment (6-mer frequency, TF over GST control) | 1.08 fold enrichment (6-mer frequency, TF over GST control) | 1.21 fold enrichment (6-mer frequency, TF over GST control) |
| GGAAAC | 1.19 fold enrichment (6-mer frequency, TF over GST control) | 1.32 fold enrichment (6-mer frequency, TF over GST control) | 1.3 fold enrichment (6-mer frequency, TF over GST control) | 1.29 fold enrichment (6-mer frequency, TF over GST control) | 1.34 fold enrichment (6-mer frequency, TF over GST control) | 1.7 fold enrichment (6-mer frequency, TF over GST control) | 1.42 fold enrichment (6-mer frequency, TF over GST control) | 1.66 fold enrichment (6-mer frequency, TF over GST control) |
| CGTACC | 1.12 fold enrichment (6-mer frequency, TF over GST control) | 1.13 fold enrichment (6-mer frequency, TF over GST control) | 1.15 fold enrichment (6-mer frequency, TF over GST control) | 1.17 fold enrichment (6-mer frequency, TF over GST control) | 1.1 fold enrichment (6-mer frequency, TF over GST control) | 1.19 fold enrichment (6-mer frequency, TF over GST control) | 1.03 fold enrichment (6-mer frequency, TF over GST control) | 1.16 fold enrichment (6-mer frequency, TF over GST control) |
| CCGACA | 1.22 fold enrichment (6-mer frequency, TF over GST control) | 1.24 fold enrichment (6-mer frequency, TF over GST control) | 1.26 fold enrichment (6-mer frequency, TF over GST control) | 1.27 fold enrichment (6-mer frequency, TF over GST control) | 1.13 fold enrichment (6-mer frequency, TF over GST control) | 1.25 fold enrichment (6-mer frequency, TF over GST control) | 1.24 fold enrichment (6-mer frequency, TF over GST control) | 1.23 fold enrichment (6-mer frequency, TF over GST control) |
| CTGTCA | 1.17 fold enrichment (6-mer frequency, TF over GST control) | 1.22 fold enrichment (6-mer frequency, TF over GST control) | 1.14 fold enrichment (6-mer frequency, TF over GST control) | 1.06 fold enrichment (6-mer frequency, TF over GST control) | 1.12 fold enrichment (6-mer frequency, TF over GST control) | 1.14 fold enrichment (6-mer frequency, TF over GST control) | 1.09 fold enrichment (6-mer frequency, TF over GST control) | 1.1 fold enrichment (6-mer frequency, TF over GST control) |
| GCCCCT | 1.27 fold enrichment (6-mer frequency, TF over GST control) | 1.3 fold enrichment (6-mer frequency, TF over GST control) | 1.27 fold enrichment (6-mer frequency, TF over GST control) | 1.37 fold enrichment (6-mer frequency, TF over GST control) | 1.22 fold enrichment (6-mer frequency, TF over GST control) | 1.2 fold enrichment (6-mer frequency, TF over GST control) | 1.23 fold enrichment (6-mer frequency, TF over GST control) | 1.23 fold enrichment (6-mer frequency, TF over GST control) |
| ACTCCC | 1.44 fold enrichment (6-mer frequency, TF over GST control) | 1.19 fold enrichment (6-mer frequency, TF over GST control) | 1.27 fold enrichment (6-mer frequency, TF over GST control) | 1.32 fold enrichment (6-mer frequency, TF over GST control) | 1.31 fold enrichment (6-mer frequency, TF over GST control) | 1.38 fold enrichment (6-mer frequency, TF over GST control) | 1.47 fold enrichment (6-mer frequency, TF over GST control) | 1.47 fold enrichment (6-mer frequency, TF over GST control) |
| TTTTAG | 1.26 fold enrichment (6-mer frequency, TF over GST control) | 1.26 fold enrichment (6-mer frequency, TF over GST control) | 1.2 fold enrichment (6-mer frequency, TF over GST control) | 1.12 fold enrichment (6-mer frequency, TF over GST control) | 1.24 fold enrichment (6-mer frequency, TF over GST control) | 1.06 fold enrichment (6-mer frequency, TF over GST control) | 1.21 fold enrichment (6-mer frequency, TF over GST control) | 1.19 fold enrichment (6-mer frequency, TF over GST control) |
| ATGTGC | 1.15 fold enrichment (6-mer frequency, TF over GST control) | 1.11 fold enrichment (6-mer frequency, TF over GST control) | 1.1 fold enrichment (6-mer frequency, TF over GST control) | 1.23 fold enrichment (6-mer frequency, TF over GST control) | 1.03 fold enrichment (6-mer frequency, TF over GST control) | 1.09 fold enrichment (6-mer frequency, TF over GST control) | 1.15 fold enrichment (6-mer frequency, TF over GST control) | 1.1 fold enrichment (6-mer frequency, TF over GST control) |
